From PubChem BioAssay
GSTO1 counter = counter-screen for RBBP9 inhibitors: inhibitors of human GSTO1; recombinant GSTO1, activity-based probe fluorescence polarization; 1.1% of 300,000 active; inhibition, % at 5.96 µM; AID 1974;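 active = inhibition above the campaign mean inhibition plus 3 SD, cut at about 35% in these data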;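 note: 0% = GSTO1-1 with DMSO and 100% = wells lacking GSTO1-1 enzyme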
Target sequence (P78417 whole entry, looked up): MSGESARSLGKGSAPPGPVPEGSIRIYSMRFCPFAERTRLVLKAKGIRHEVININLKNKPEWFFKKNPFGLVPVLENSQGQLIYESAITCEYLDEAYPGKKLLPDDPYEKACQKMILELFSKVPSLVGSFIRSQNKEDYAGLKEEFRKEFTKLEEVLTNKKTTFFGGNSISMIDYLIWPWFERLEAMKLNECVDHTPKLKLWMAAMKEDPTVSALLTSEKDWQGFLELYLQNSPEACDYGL
LYPLA2 inh = counter-screen for PME1 inhibitors: inhibitors of human LYPLA2; O95372; recombinant LYPLA2, FP-Rh probe fluorescence polarization; inhibition, % at 5.9 µM; 0.38% of 320,000 active; AID 2177;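 active = inhibition above the screen-wide mean plus 3 SD, limit set per campaign, cut at about 26% in these data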;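 note: 0% = LYPLA2 with DMSO and 100% = wells lacking LYPLA2 enzyme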
Target sequence (O95372 whole entry, looked up): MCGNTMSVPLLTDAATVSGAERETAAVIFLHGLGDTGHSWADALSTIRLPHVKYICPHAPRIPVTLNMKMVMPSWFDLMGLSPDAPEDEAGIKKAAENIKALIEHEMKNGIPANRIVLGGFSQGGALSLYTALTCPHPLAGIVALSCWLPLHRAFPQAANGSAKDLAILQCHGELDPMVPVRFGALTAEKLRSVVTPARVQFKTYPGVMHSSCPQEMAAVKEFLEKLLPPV
PME-1 primary = blocks human protein phosphatase methylesterase 1. Q9Y570. recombinant PME-1, FP-Rh probe fluorescence polarization. inhibition, % at 5.9 µM. 0.53% of 320,000 active. AID 2130;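 active = inhibition above the campaign mean of all compounds plus 3 SD, cut at about 26% in these data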;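 note: competitive labeling of PME-1 active site by serine hydrolase directed probe; 0% = PME-1 with DMSO and 100% = wells lacking PME-1 enzyme; inhibitors block probe labeling so polarization falls and inhibition rises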
Fam108B counter = Fam108B inhibition, counter-screen for RBBP9 inhibitors. recombinant Fam108B, FP-Rh probe fluorescence polarization. inhibition, % at 9.51 µM. 0.33% of 300,000 active;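 active = inhibition above the screen mean inhibition plus 3 SD, computed separately per campaign, cut at about 18% in these data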;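 note: inhibitors lower polarization as less probe binds the enzyme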
LYPLA1 counter = LYPLA1 (human) inhibition in PME1 counter-screen. O75608. recombinant LYPLA1, FP-Rh probe fluorescence polarization. inhibition, % at 5.9 µM. 0.16% of 320,000 active. AID 2174;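 active = inhibition above the mean of all tested compounds plus 3 SD, set per campaign, cut at about 14% in these data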;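 note: inhibitors block serine hydrolase probe labeling of LYPLA1 so polarization falls; 0% = enzyme with DMSO and 100% = wells lacking LYPLA1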
PAD4 inh = inhibitors of human PAD4 | recombinant PAD4, RCA probe fluorescence polarization | 0.41% of 330,000 active | AID 485272 | inhibition, % at 6.36 µM;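 active = percent inhibition above a cutoff equal to the mean of all tested compounds plus 3 SD, cut at about 15% in these data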;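 note: 0% = PAD4 with RCA probe and DMSO and 100% = probe without PAD4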
LYPLA1 confirm = LYPLA1 (human) inhibition, confirmation counter-screen. 69% of 480 active. shares compounds with LYPLA1 counter. AID 2233. inhibition, % at 5.9 µM. recombinant LYPLA1, FP-Rh probe fluorescence polarization;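 active = mean inhibition across replicates above the hit cutoff set in the primary screen, cut at about 15% in these data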;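 note: loss of FP-Rh probe labeling of LYPLA1 seen as lower polarization; 0% = LYPLA1 with DMSO and 100% = wells lacking LYPLA1 enzyme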
LYPLA2 confirm = counter-screen for PME1 inhibitors: confirmation of human LYPLA2 inhibitors | shares compounds with LYPLA2 inh | recombinant LYPLA2, FP-Rh probe fluorescence polarization | inhibition, % at 5.9 µM | 72% of 1,100 active | AID 2232;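 active = mean inhibition across replicates above the hit cutoff set in the primary screen, cut at about 26% in these data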;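 note: blocked labeling of the enzyme by serine hydrolase FP-Rh probe lowers polarization; 0% = enzyme with DMSO and 100% = wells lacking LYPLA2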
The depositor's hits bear a star. The list is not random: actives were taken first. Their share in the collection is about 1.8%.

CC(=O)Nc1ccc(NC(=O)CCS(=O)(=O)c2ccc3c(c2)oc(=O)n3C)cc1 was read as GSTO1 counter 2, LYPLA2 inh -2, PME-1 primary -3, Fam108B counter -1, LYPLA1 counter -3 and PAD4 inh 1.
For CCOC(=O)CSc1nnc(CSc2nc3sc4c(c3c(=O)[nH]2)CCCC4)n1-c1ccccc1 the results were GSTO1 counter -35, LYPLA2 inh 77*, PME-1 primary 3, Fam108B counter 1, LYPLA1 counter 16*, PAD4 inh 2, LYPLA1 confirm 15* and LYPLA2 confirm 80*.
`COc1ccc(CC(C)N2CCN(Cc3ccccc3)CC2)cc1OC` (configuration not stated) gave GSTO1 counter -4, LYPLA2 inh 28*, PME-1 primary -2, Fam108B counter -5, LYPLA1 counter 25*, PAD4 inh 2, LYPLA1 confirm 5 and LYPLA2 confirm -4.
CCCCn1c(N)c(S(=O)(=O)c2ccc(C)cc2)c2nc3ccccc3nc21 was read as GSTO1 counter -15, LYPLA2 inh -22, PME-1 primary 0, Fam108B counter -12, LYPLA1 counter -14 and PAD4 inh -4.
Screening Cc1ccc(C(=O)OCC(=O)NC2CCS(=O)(=O)C2)c(C)c1 (configuration not stated) returned PAD4 inh -7.
Screening O=C(O)/C=C/C(=O)N1N=C(c2ccco2)CC1c1ccco1 (configuration not stated) returned GSTO1 counter -7, LYPLA2 inh -3, PME-1 primary -2, Fam108B counter -4, LYPLA1 counter -1 and PAD4 inh -6.
`CC(=O)N1CCC2(CC1)C/C(=N\NC(=S)Nc1ccccc1C)c1cc(O)ccc1O2` gave GSTO1 counter -31, LYPLA2 inh 48*, PME-1 primary -3, Fam108B counter 0, LYPLA1 counter 17*, PAD4 inh 2, LYPLA1 confirm 29* and LYPLA2 confirm 55*.
Screening CCCCN(C(=O)c1ccc2c(c1)S(=O)(=O)N=C1CCCCCN12)c1c(N)n(CCCC)c(=O)[nH]c1=O returned GSTO1 counter 11, LYPLA2 inh 4, PME-1 primary -8, Fam108B counter 6, LYPLA1 counter 3 and PAD4 inh -3.
`Cc1cc(Nc2ccc(O)cc2)ccc1N` gave LYPLA2 inh 21, PME-1 primary 36*, LYPLA1 counter 16*, PAD4 inh 35* and LYPLA1 confirm 0.
COc1cc(/C=N/N2CCN(Cc3ccc(Cl)cc3)CC2)cc(Br)c1O was read as GSTO1 counter 4, LYPLA2 inh 22, PME-1 primary 2, Fam108B counter -1, LYPLA1 counter 49*, PAD4 inh -2 and LYPLA1 confirm 54*.
Screening Cn1c(-c2ccccc2)cnc1SCC(=O)N1CCCc2ccccc21 returned GSTO1 counter 3, LYPLA2 inh -4, PME-1 primary 6, Fam108B counter 8, LYPLA1 counter -8 and PAD4 inh 5.
Screening C#CCOCCOCCOCCNc1nc(N2CCN(C(=O)[C@H](Cc3cc4ccccc4[nH]3)n3cc([C@@H](N)C(C)CC)nn3)CC2)nc(N2CCN(C(=O)[C@H](Cc3cc4ccccc4[nH]3)n3cc([C@@H](N)Cc4ccc(O)cc4)nn3)CC2)n1 (some centres not stated) returned GSTO1 counter -5, LYPLA2 inh -20, PME-1 primary -28, Fam108B counter -19, LYPLA1 counter 17*, PAD4 inh -6 and LYPLA1 confirm 34*.
Clc1cccc(N2CCN(CCNc3nc4ccccc4n4cnnc34)CC2)c1 was read as GSTO1 counter 2, LYPLA2 inh 67*, PME-1 primary 5, Fam108B counter 0, LYPLA1 counter 17*, PAD4 inh -1, LYPLA1 confirm 32* and LYPLA2 confirm 62*.
`CCC(=O)N1CCN(c2ccc(NC(=S)NC(=O)c3ccc(OC)c([N+](=O)[O-])c3)cc2)CC1` gave GSTO1 counter 7, LYPLA2 inh 63*, PME-1 primary 7, Fam108B counter 1, LYPLA1 counter 56*, PAD4 inh -2, LYPLA1 confirm 70* and LYPLA2 confirm 81*.
For COc1ccc(C(=O)NC(=S)Nc2ccc(CN3CCOCC3)cc2)cc1Cl the results were GSTO1 counter 3, LYPLA2 inh 60*, PME-1 primary 2, Fam108B counter -3, LYPLA1 counter 22*, PAD4 inh -3, LYPLA1 confirm 21* and LYPLA2 confirm 46*.
O=C(COC(=O)C1CC2C=CC1C2)Nc1cccc(S(=O)(=O)N2CCCCCC2)c1 (configuration not stated) was read as GSTO1 counter -5, LYPLA2 inh 17, PME-1 primary 6, Fam108B counter -2, LYPLA1 counter 37*, PAD4 inh 1 and LYPLA1 confirm 46*.
CC1=C(Nc2ccc(C(=O)O)cc2)C(=O)c2ccccc2C1=O was read as GSTO1 counter 30, LYPLA2 inh -3, PME-1 primary 0, Fam108B counter 2, LYPLA1 counter -7 and PAD4 inh 0.
For O=C(c1cc(-c2ccc3c(c2)OCO3)on1)N1CCN(c2ccc(F)cc2)CC1 the results were GSTO1 counter 1, LYPLA2 inh 4, PME-1 primary -4, Fam108B counter -3, LYPLA1 counter 1 and PAD4 inh -7.
CCOc1ccc(C(=O)NC(=S)Nc2ccccc2OC)cc1[N+](=O)[O-] was read as GSTO1 counter 0, LYPLA2 inh 5, PME-1 primary -7, Fam108B counter 6, LYPLA1 counter 5 and PAD4 inh 0.
C=CCSc1nnc(CCCCCN2C(=O)c3cccc4cccc(c34)C2=O)o1 was read as GSTO1 counter 1, LYPLA2 inh 10, PME-1 primary -2, Fam108B counter -1, LYPLA1 counter 27*, PAD4 inh -2 and LYPLA1 confirm 39*.
For O=C(CSCc1ccccc1Br)Nc1ccccc1 the results were GSTO1 counter -6, LYPLA2 inh 37*, PME-1 primary 3, Fam108B counter -3, LYPLA1 counter 16*, PAD4 inh -4, LYPLA1 confirm 32* and LYPLA2 confirm 47*.
For Nc1c(C(=O)O)ccc2c1C(=O)c1ccccc1C2=O the results were GSTO1 counter -12, LYPLA2 inh 4, PME-1 primary 6, Fam108B counter -1, LYPLA1 counter 3 and PAD4 inh -12.
